BAZ2B inh = blocks human BAZ2B; Q9UIF8; AlphaScreen BAZ2B-H3K14Ac peptide displacement; Potency, µM (titrated, usually from 114 µM), without a hit: at the highest dose activity change, negative = inhibition, hits mostly inhibitors; 360,000 tested, 4.4% active; further: on the % scale 0 is the no-effect control and ±100 the full control effect; nearly all actives have a fitted effect of over 60% in size
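Compounds, titrated to a top concentration of 110 uM, were incubated 30 min at room temperature with preformed BAZ2B/acetyl-K14 H3 peptide complex (50 nM each). Proximity signal was measured by AlphaScreen after 20 min with beads.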
12-LOX inh = ALOX12 (human) lipoxygenase inhibition; Potency, µM (doses to about 108 µM), for the others: at the top dose activity change, negative = inhibition, usual class: inhibitors; 580,000 tested, 1.1% active; purified 12hLO, xylenol orange hydroperoxide absorbance; P18054; AID 1671190; further: on the % scale 0 is the no-effect control and ±100 the full control effect
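Purified human 12hLO (150 nM final) in 25 mM Hepes, 0.01% Triton X-100, pH 7.0 was preincubated 15 min at room temperature with compound. Then 40 uM arachidonic acid was added, 30 min. Hydroperoxide was read by Fe-XO absorbance ratio 573/405 nm.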
G9a block = inhibitors of human histone lysine methyltransferase G9a; Q96KQ7; G9a H3K9 monomethylation, AlphaScreen, 2 h; Potency, µM (series often up to 102 µM), for inactives: at the highest dose activity, negative = inhibition, actives largely listed as inhibitors; 350,000 tested, 8.8% active; further: on the % scale 0 is the no-effect control and ±100 the full control effect; nearly all actives have a fitted effect of over 75% in size
Target sequence (Q96KQ7 913-1193 limits assumed): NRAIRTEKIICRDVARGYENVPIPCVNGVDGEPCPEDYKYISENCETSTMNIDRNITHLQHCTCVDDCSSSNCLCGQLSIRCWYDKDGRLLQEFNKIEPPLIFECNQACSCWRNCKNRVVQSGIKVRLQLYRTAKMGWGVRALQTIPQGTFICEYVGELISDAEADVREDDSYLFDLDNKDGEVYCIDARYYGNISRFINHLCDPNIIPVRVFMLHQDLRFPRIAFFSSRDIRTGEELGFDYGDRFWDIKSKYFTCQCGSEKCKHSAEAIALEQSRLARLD
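G9a (20 nM) preincubated 15 min RT with compounds, then 500 nM biotinylated H3K9 peptide and 20 uM SAM added; 2 h RT reaction. Monomethyl-H3K9 product detected by AlphaScreen with anti-H3K9me1 antibody, streptavidin donor and anti-rabbit IgG acceptor beads.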
PLK1 PBD inh = inhibitors of human PLK1 polo-box domain binding. P53350. Plk1 PBD binding of FITC phosphopeptide, fluorescence polarization. Potency, µM, for the others: max response, negative = inhibition, most hits filed as inhibitors. 360,000 tested, 2.8% active. AID 720504; further: series mostly up to about 57 µM; on the % scale 0 is the no-effect control and ±100 the full control effect; nearly all actives have a fitted effect of over 65% in size
JMJD2A Tudor = inhibitors of human JMJD2A Tudor domain; O75164; AlphaScreen JMJD2A-Tudor / H3K4me3 peptide binding; Potency, µM (series often up to 114 µM), for the others: top-dose activity change, negative = inhibition, hits mostly inhibitors; 390,000 tested, 4.4% active; AID 504339; further: on the % scale 0 is the no-effect control and ±100 the full control effect; nearly all actives have a fitted effect of over 50% in size
HP1b binding inh = blocks HP1-beta chromodomain binding to methylated histone tails. P83916. Potency, µM (top dose mostly 114 µM), inactives show at the highest dose activity change, negative = inhibition, most hits filed as inhibitors. AID 540317. AlphaScreen HP1-beta / biotin-H3K9me3 peptide binding. 390,000 tested, 0.56% active; further: nearly all actives have a fitted effect of over 70% in size
Target sequence (P83916 whole entry, looked up): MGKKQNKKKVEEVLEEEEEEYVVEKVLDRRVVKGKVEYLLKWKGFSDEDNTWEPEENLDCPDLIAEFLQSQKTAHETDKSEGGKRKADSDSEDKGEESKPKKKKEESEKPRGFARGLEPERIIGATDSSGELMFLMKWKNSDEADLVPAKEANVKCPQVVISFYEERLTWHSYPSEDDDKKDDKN
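Compound inhibition of the preformed complex between 50 nM HP1-beta and 50 nM biotinylated H3K9me3 peptide was read by AlphaScreen. Buffer was PBS pH 7.4 with 0.01% Tween-20. Incubations ran 30 min at room temperature, with 10 ug/mL donor/acceptor beads.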
The depositor's hits bear a star; u = inconclusive; x = no result given; ! = not confirmed by another sample; [ ] = remark or other dose. Sampled rows, rich in hits. Any-hit rate of the full collection: about 9%. The call rests on the fitted dose curve; in most records, active means well fitted curve in the direction sought with a large enough effect; inconclusive means small, poorly fitted or top-dose-only effect, or another doubt; inactive means no such curve, though single readings can be large; an effect the other way counts as inactive or inconclusive. Potency means the concentration at half of the fitted maximal effect.

SMILES	BAZ2B inh	12-LOX inh	G9a block	PLK1 PBD inh	JMJD2A Tudor	HP1b binding inh
O=C(CSC(=S)N1CCOCC1)c1cc2ccccc2oc1=O	-24%	x	71µM*	-21%	-30%	-3%
O=C1Nc2ccccc2/C1=C/c1ccccc1Cl	-30%	-2%	5%	1%	-23%	-2%
CCN(CC)CCNC(=O)c1ccc(Cl)c(S(=O)(=O)Nc2ccccc2OC)c1	-6%	u	x	24µM*	-13%[57.1 µM]	2%
O=[N+]([O-])c1ccc(O)c(C2=NNC(c3ccccc3F)C2)c1 (stereo not given)	-31%	62%	40µM*	u	u	0%[57 µM]
CCCSC1=C(C#N)C(c2ccc(O)c(OC)c2)CC(=O)N1 (stereo not given)	10%	-2%	50µM*	-3%	-6%	35%
CCCc1nnc(NC(=O)CCCN2C(=O)c3ccccc3C2=O)s1	10%	1%	1%[12.7 µM]	27µM*	-24%[11.4 µM]	-1%
CC(C)C(CCNC(=O)CC(Cc1ccccc1)c1ccco1)c1ccco1 (stereo not given)	50µM*	u	-26%[0.501 µM]	-17%	u	0%
CCOC(=O)Cc1csc(NC(=O)CSc2nnc(C)n2C)n1	2%	13%[57.4 µM]	17%[59 µM]	-2%	-16%	28%
COC(=O)c1ccc(-n2c(C)cc(C(=O)COC(=O)C3=COCCO3)c2C)cc1	x	8%	x	3%	-19%	-2%
Cc1ccc(CS(=O)(=O)c2cn(CC(=O)N3CCOCC3)c3ccccc23)cc1	-1%	11%	x	-8%	-9%	51%
COc1ccc(CCn2c(C)ccc2C)cc1OC	-8%	x	-6%[59 µM]	x	x	x
COc1ccc(-c2cc3nc4c(c(=O)n3[nH]2)CN(C(=O)NCc2ccco2)CC4)cc1	x	7%	x	x	x	x
CCCCNC(=O)c1nc(-c2ccncc2)oc1-c1ccc(OC(F)(F)F)cc1	x	-14%	x	3%	x	x
COc1ccc(S(=O)(=O)N(CC(=O)NC2CC2)C2CCCCC2)cc1Cl	6%	-2%	-48%[12.7 µM]	-13%	-8%	9%
O=c1oc(-c2ccc(O)c(O)c2)cc2cccc(O)c12	x	4.5µM*	x	-5%	u	-21%
O=S(=O)(Nc1cccc2cccnc12)c1ccc2ccccc2c1	x	x	x	x	-9%	21%
CCc1oc(C(=O)OC)cc1CSC(=N)N	-6%	-6%	50µM*	u	-15%	12%
Cc1ccccc1N1CCCN(Cc2cccc(CCN)c2)CC1	x	4%	x	x	x	x
Nc1c(C(=O)O)sc2nc3c(cc12)CCCC3	-25%	u	22µM*	-13%	-10%	51%
Nc1nn(-c2ccccc2)c(N)c1N=Nc1ccccc1	40µM*	-21%	u	-13%	u	u
COc1ccc(CCNC(=O)COC(=O)C23CC4CC(CC(Br)(C4)C2)C3)cc1	0%	-11%	26%[59 µM]	0%	9%	43%
CC(=O)/C(CN1CCCCC1)=N\O	8%	0%	-6%[59 µM]	6%	-8%	20%
O=C(N[C@H](c1cccc(Br)c1)[C@@H]1CCCC=C1c1ccccc1)C(F)(F)F	x	14%	x	x	x	x
CC1CCN(C(=O)CNC(=O)Cn2ccc3ccccc3c2=O)CC1	-3%	6%[57.4 µM]	u	-1%	-1%	12%
Cc1cc(C)cc(OCC(=O)N(Cc2ccc(Cl)cc2)C2CCS(=O)(=O)C2)c1 (stereo not given)	-13%	-21%	-7%[59 µM]	x	-27%	-8%
SMILES	BAZ2B inh	12-LOX inh	G9a block	PLK1 PBD inh	JMJD2A Tudor	HP1b binding inh
Cc1ccc(Nc2nc(C)cc(C)n2)c(Br)c1	23%	11%	33%	-6%	45%	75%
Cc1oc2c(c1C(=O)NCc1cc(C(=O)O)co1)CCCC2	0%	9%	-3%	-7%	-7%[57.1 µM]	44%
O=C(CCNS(=O)(=O)c1ccccc1)OCC(=O)c1ccc[nH]1	7%	-6%	50µM*	0%	-6%	20%
O=[N+]([O-])c1cccc(/C=N/NC2=NS(=O)(=O)c3ccccc32)c1	-11%	7%	-22%	27µM*	u	u
CCCNC(=O)COc1ccc(-c2noc(-c3ccccc3)n2)cc1OCC	x	-18%	x	x	x	x
CN1CCN(C(=O)C23CC4CC(C)(CC(C)(C4)C2)C3)CC1	-11%	0%	56µM*	2%	-3%	48%
COc1ccccc1/C=C1/C(=O)ON=C1C	-19%	u	-34%[12.7 µM]	4.7µM*	-21%	7%
CCCCCn1c(NC(=O)c2ccco2)c(S(=O)(=O)c2ccc(C)cc2)c2nc3ccccc3nc21	-29%	u	-19%[59 µM]	21µM*	-15%	24%
O=C(CNc1cccc2ccccc12)N/N=C/c1cccc(Oc2ccccc2)c1	u	8%	10µM*	1%	u	-5%
Cc1[nH]c2ccccc2c1C(=O)COC(=O)c1ccccc1O	x	u	x	1%	-1%	15%
Oc1ccccc1Nc1nc(NCc2ccccc2)c2ccccc2n1	25µM*	u	x	-10%	u	-34%
O=C(NC(=S)NCc1ccccc1)c1ccc2c(c1)OCO2	-34%	16µM*	u	-1%	-12%[57.1 µM]	u
O=C(N/C(=C\c1ccc(-c2ccccc2)o1)C(=O)N1CCOCC1)c1ccccc1	-32%	-16%	50µM*	27µM*	56µM*	-24%
Fc1ccc(-c2ncc3ccccn23)cc1	-13%	-9%	-21%[0.501 µM]	-9%	-12%	30%
COc1ccc(-n2c(CCC(=O)O)ccc2-c2ccccc2)cc1	u	-6%	50µM*	-2%	-20%	14%
CCCCCc1c(O)nc(SCC(=O)NCC2CCCO2)[nH]c1=O (stereo not given)	-3%	3%	u	27µM*	-12%[11.4 µM]	-3%
C#CCOCCOCCOCCNc1nc(N2CCN(C(=O)CCCCCCCCCCNC(=O)Cn3cc(CCCCCN)nn3)CC2)nc(N2CCN(C(=O)CCCCCCCCCCNC(=O)[C@@H]([C@H](C)O)n3cc(C)nn3)CC2)n1	u	x	23%[2.33 µM]	-10%	79µM*	u
O=C1C2CC=C(Cl)CC2C(=O)N1CN(Cc1ccco1)CN1C(=O)C2CC=C(Cl)CC2C1=O (stereo not given)	50µM*	-3%	50µM*	-13%	-25%	32%
O=C(Nc1ccc(S(=O)(=O)Nc2ncccn2)cc1)C1=COCCO1	-6%	-23%	32µM*	-28%	-22%	34%
Cc1ccc(-n2ccc(=O)c(C(=O)Nc3ccc(S(=O)(=O)Nc4nccc(C)n4)cc3)n2)cc1	u	-17%	-8%	-16%	-29%	13%
CC(=O)Oc1ccc2nc(-c3ccco3)oc(=O)c2c1	-24%	u	-38%[59 µM]	27µM*	28µM*	21%
O=C(Cn1cnc2sc3c(c2c1=O)CCCC3)NCC(=O)Nc1c(F)cc(F)cc1Br	-5%	-26%	43%	30µM*	u	2%
CCOc1ccc2nc(N=NC3=C(O)CC(C)(C)CC3=O)sc2c1	45µM*	1%	u	0%	u	u
CCc1sc(C(=O)Nc2ccc3nc(C)sc3c2)cc1C	x	262%	x	2%	-14%	23%
COc1ccc2oc(C)c(C(=O)c3ccc(C)cc3)c2c1	105%	-27%	252%	-9%	99%	134%

Source: PubChem
